Results taken from PubChem BioAssay AID504832 (National Center for Advancing Translational Sciences (NCATS), 2011).
The whole screen tested about 310,000 compounds, of which about 18,000 (5.8%) were called active. Entries that show only a call come without a potency. Another 22% or so got no clear call; they are omitted. Calls follow the shape of the dose curve; as a rule, active = well fitted inhibition curve with a large enough effect; inconclusive = small, poorly fitted or top-dose-only effect, or another doubt; inactive = no such curve, though single readings can be large or run the other way. For the sample, actives were picked, then their nearest neighbours and some compounds at random.

Assay: Primary qHTS for delayed death inhibitors of the malarial parasite plastid, 48 hour incubation
Details: P. falciparum luciferase growth in erythrocytes; series mostly up to 28.7 µM
Outline: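 A one-generation exposure of luciferase-tagged malaria parasites in RPMI 1640/Albumax erythrocyte culture, 37 C and 5% CO2. Inhibition is inferred from decreased luminescence after adding detection reagent.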
Potency is read from the fitted curve at half-maximal effect.

Compound | Potency | activity change, negative = inhibition
O=c1cc(CO)oc(CN2CCC(Cc3ccccc3)CC2)c1O | inactive | –
O=C(N/N=C/c1cccnc1)c1cc2ccccc2cc1O | 2.94 µM (active) | –
Cc1ccc(S(=O)(=O)CC(=O)Nc2sc(C)c(C)c2C(N)=O)cc1 | inactive | –
O=C(NC1CCCCC1)n1c(=O)oc2cc(S(=O)(=O)N3CCCCC3)ccc21 | inactive | –
Cc1cccc(NC(=O)Cn2cc(C(=O)c3ccco3)c3ccccc32)c1 | inactive | –
Cc1ccc(C2Nc3cccc4cccc(c34)N2)cc1 | inactive | –
O/N=C(\C[n+]1ccccc1)c1ccc(Br)cc1 | – | -29.6% [at 0.00184 µM] (inactive)
COc1ccc(/C=C/C(=O)Nc2cccnc2)cc1OC | inactive | –
COc1ccc(/C=C/C(=O)NC(=S)N2CCCC(C(N)=O)C2)cc1 (centres undefined) | inactive | –
c1ccc(-c2nnc(N3CCOCC3)c3ccccc23)cc1 | inactive | –
CSc1ccc(NC(=O)/C=C/C(=O)O)cc1 | inactive | –
Cc1ccc(-c2noc(CNC(=O)c3ccoc3C)n2)cc1 | inactive | –
CC(=O)Nc1ccc(S(=O)(=O)Nc2cc(C)cn(Cc3ccc(C)cc3)c2=O)cc1 | inactive | –
CCC(c1nnnn1Cc1ccco1)N(Cc1cc2cc(OC)ccc2[nH]c1=O)C1CCCCC1 (centres undefined) | 11.7 µM (active) | –
CC(C)n1c(=O)c(C=Nc2ccc(Br)cc2)c(O)n(Cc2ccco2)c1=O | 13.1 µM (active) | –
COc1ccc2[nH]c3c(=O)n(Cc4ccco4)cnc3c2c1 | inactive | –
CCc1ccc(NC(=O)Nc2ccncc2)cc1 | 13.1 µM (active) | –
Cc1c(OC(C)C(=O)NCC2CCC(C(=O)O)CC2)ccc2c1oc(=O)c1ccccc12 (centres undefined) | inactive | –
COc1ccc(S(=O)(=O)N2CCC(C(=O)NCCC(=O)NCc3cccc(OC)c3)CC2)cc1 | inactive | –
COc1cccc(S(=O)(=O)NCc2ccc(C(=O)NCc3ccccn3)cc2)c1 | inactive | –
CCn1ccnc1CN(C)C(=O)c1cc(COc2ccc(Cl)cc2OC)on1 | inactive | –
CCCc1nc(SCC(=O)N2CCCC2)c2c(=O)n(C)c(=O)n(C)c2n1 | inactive | –
O=C(NCc1ccncc1)C1CCCN(S(=O)(=O)c2ccc(Br)cc2)C1 (centres undefined) | inactive | –
C[C@]12CC[C@@H]3c4ccc(O)cc4C[C@@H](CCCCCCCCCS(=O)CCCC(F)(F)C(F)(F)F)C3[C@@H]1CC[C@@H]2O (some centres undefined) | 9.53 µM (active) | –
O=C(/C=C/c1cccc([N+](=O)[O-])c1)OCC(=O)N1CCOCC1 | inactive | –

Compound | Potency | activity change, negative = inhibition
CCn1c(=N)c(S(=O)(=O)c2ccc(F)cc2)cc2c(=O)n3ccccc3nc21 | inactive | –
S=C(NCc1ccc(Cl)cc1)NC1CCCCC1 | inactive | –
C=C1c2c(Cl)ccc(O)c2C(O)=C2C(=O)[C@]3(O)C(O)=C(C(N)=O)C(=O)[C@@H](N(C)C)[C@@H]3[C@@H](O)C12 (some centres undefined) | 2.33 µM (active) | –
O=C(NNC(=O)C1CCCC1)c1ccc(F)cc1 | inactive | –
CN(CC(=O)O)S(=O)(=O)c1ccc2oc3ccccc3c2c1 | inactive | –
CC1CCN(C(=O)Cn2cc(C(=O)c3ccco3)c3ccccc32)CC1 | 9.28 µM (active) | –
COc1cc(C)cc(CN2CCC(Cc3ccccc3)CC2)c1O | 0.928 µM (active) | –
Cc1sc2ncnc(N3CCC(C(=O)Nc4ccc(F)cc4Cl)CC3)c2c1C | 11.7 µM (active) | –
O=C(NCc1ccncc1)NC12CC3CC(CC(C3)C1)C2 | inactive | –
COc1ccc(Cn2c(=O)sc3ccccc32)cc1OC | inactive | –
CC1CN(C(=S)Nc2ccc(S(N)(=O)=O)cc2)CC(C)O1 (centres undefined) | inactive | –
Cc1ccc(C(=O)N/C(=C\c2cn(S(=O)(=O)N(C)C)c3ccccc23)C(=O)N2CCCC2)cc1 | 10.4 µM (active) | –
Cc1ccc2nc(N(CCN(C)C)C(=O)C3=COCCO3)sc2c1 | inactive | –
CCOC(=O)C1=C(C)NC(C)=C(C(=O)OCC)C1c1ccccn1 | inactive | –
COC(=O)c1ccc(NC(=O)c2cc(Cl)ccc2OC)cc1 | – | -5.41% [at 5.75 µM] (inactive)
CCc1ccc2nc(N(CCCN(C)C)C(=O)c3ccc4c(c3)OCCO4)sc2c1 | 3.29 µM (active) | –
CCC(c1nnnn1Cc1ccco1)N(CCc1ccccc1)Cc1cc2ccc(OC)cc2[nH]c1=O (centres undefined) | 5.86 µM (active) | –
CCCCCCCCC(=O)NCCOc1ccccc1 | inactive | –
Cc1cccc(NS(=O)(=O)c2ccc(C(=O)NCC(C)(C)N3CCOCC3)cc2)c1C | inactive | –
CCOC(=O)CN1C(=O)N[C@@H](c2ccc(Br)cc2)C(C(C)=O)=C1C | inactive | –
O=C(NCc1ccco1)/C(=C\c1cccc([N+](=O)[O-])c1)NC(=O)c1ccco1 | inactive | –
COc1ccc(Cc2nnc(NC(=O)c3cc(OC)c(OC)c(OC)c3)s2)cc1OC | inactive | –
O=C(N/N=C/c1ccccn1)c1cccnc1 | inactive | –
CCCC(=O)N(CCN1CCOCC1)c1nc2ccc(OCC)cc2s1 | inactive | –
O=C(/C=C/c1ccc(Cl)cc1Cl)NCc1ccco1 | 11.7 µM (active) | –

Compound | Potency | activity change, negative = inhibition
CCC(=O)Nc1nnc(S(=O)(=O)N2CCCc3ccccc32)s1 | inactive | –
CC(C)CC(=O)Nc1ccc(Cc2ccncc2)cc1 | inactive | –
CCN(CC(=O)NCc1ccco1)S(=O)(=O)c1ccc(F)cc1 | inactive | –
N#Cc1ccc(OCC(=O)NC(=O)NC2CCS(=O)(=O)C2)cc1 (centres undefined) | inactive | –
NC(N)=N/N=C/c1ccc(Cl)c([N+](=O)[O-])c1 | 1.47 µM (active) | –
Cc1cc(C(=O)NC2CC(C)(C)Cc3c2cnn3-c2ccccc2)n[nH]1 (centres undefined) | inactive | –
CCOC(=O)C1CCN(Cc2c(C(=O)N3CCOCC3)nc3c(C)cccn23)CC1 | inactive | –
Cc1cccc(N2CCN(c3ccc(NC(=O)/C=C\C(=O)O)cc3)CC2)c1 | 8.28 µM (active) | –
CCCOC1CCCN(C(=O)c2cc(COc3cncc(Cl)c3)on2)C1 (centres undefined) | inactive | –
S=C(NCc1ccc(Cl)cc1)NC12CC3CC(CC(C3)C1)C2 | 11.7 µM (active) | –
Cc1cc(/C=N/NC(=O)c2cccnc2)c(C)n1CC(C)C | inactive | –
CCN(CC(=O)Nc1ccccc1C(F)(F)F)C(=O)C1CCN(C(=O)Nc2ccccc2)CC1 | 11.7 µM (active) | –
Cc1ccnc(NS(=O)(=O)c2ccc(NC(=O)c3oc4ccccc4c3C)cc2)n1 | inactive | –
CCCOc1ccc(Cc2c(O)nc(N)[nH]c2=O)cc1C | inactive | –
Cc1ccc(S(=O)(=O)NCCCn2ccnc2)cc1C(=O)NC(C)C | inactive | –
Cc1ccn2c(=O)nc(SCC(=O)NCc3ccc(F)cc3)nc2c1 | inactive | –
NNC(=O)c1nnn(-c2nonc2N)c1CN1CCCC1 | inactive | –
COc1ccc(NC(=O)CCCC2CCCCC2)c(OC)c1 | inactive | –
COc1ccc2c(c1OC)C(=O)N(c1ccc(O)cc1)C2 | inactive | –
CSc1nc2ccc(C)cc2c(=O)n1-c1cccnc1 | inactive | –
O=C(Nc1cc2c3c(c1)CC(=O)N3CCC2)c1ccccc1F | inactive | –
COc1cc2c(C(=O)N(C)c3cc(Cl)ccc3OC)cn(C)c(=O)c2cc1OC | inactive | –
CN(CC(=O)NCc1ccc2c(c1)OCO2)CC(=O)Nc1ccc(F)c(F)c1F | inactive | –
Cc1ccccc1NC(=O)N1CCCC1C(=O)NCc1ccccc1 (centres undefined) | inactive | –
